Several values for one entry are separate records, joined by “and”; a condition that tells them apart may be missing. Identical values can stand only once. About 2,000 (36%) of roughly 5,500 compounds were called active. Another 18% or so got no clear call; they are omitted. Cut-off read from the data, not from the text of the source: active = normalized growth mostly below about 0.91 (no sharp cut-off); inconclusive = no clear call, values can overlap the other calls; inactive = mostly above about 0.92. Some of the results follow.
Assay: chemical genetic growth profiling, strain panel (AID 1159580);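 note: tested at 20 µM; growth read once vehicle control cultures reached saturation at 30 °C; 1 = growth at the plate median or of vehicle wells; lower values mean less growth of the strain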
Conditions: S. cerevisiae deletion strains, growth OD

Measured: normalized growth

COP(=S)(OC)SCn1nnc2ccccc2c1=O
inactive: locus YAL013W, strain DEP1, stronger effect = lower value 0.987 | locus YAL021C, strain ccr4, stronger effect = lower value 1 | locus YAL026C, strain drs2, stronger effect = lower value 1 | locus YAL030W, strain snc1, stronger effect = lower value 1.03 | locus YBL061C, strain skt5, stronger effect = lower value 1.01 | locus YBR009C, strain hhf1, stronger effect = lower value 1 | locus YBR021W, strain FUR4, stronger effect = lower value 0.887 | locus YBR023C, strain chs3, stronger effect = lower value 0.997 | locus YBR171W, strain sec66, stronger effect = lower value 1.01 | locus YBR229C, strain ROT2, stronger effect = lower value 0.955 | locus YBR231C, strain swc5, stronger effect = lower value 1 | locus YBR279W, strain paf1, stronger effect = lower value 0.992 | locus YCL011C, strain gbp2, stronger effect = lower value 1 | locus YCL016C, strain dcc1, stronger effect = lower value 0.994 | locus YCL029C, strain bik1, stronger effect = lower value 0.974 | locus YCL061C, strain MRC1, stronger effect = lower value 0.996 | locus YCL069W, strain vba3, stronger effect = lower value 1.02 | locus YCR088W, strain abp1, stronger effect = lower value 1.02 | locus YDL005C, strain med2, stronger effect = lower value 1 | locus YDL035C, strain GPR1, stronger effect = lower value 0.921 | locus YDL040C, strain nat1, stronger effect = lower value 1.01 | locus YDL074C, strain BRE1, stronger effect = lower value 0.9 | locus YDL101C, strain DUN1, stronger effect = lower value 0.966 | locus YDL134C, strain PPH21, stronger effect = lower value 0.985 | locus YDL185W, strain tfp1, stronger effect = lower value 0.948 | locus YDL192W, strain arf1, stronger effect = lower value 0.976 | locus YDR001C, strain nth1, stronger effect = lower value 1.02 | locus YDR069C, strain doa4, stronger effect = lower value 0.96 | locus YDR101C, strain arx1, stronger effect = lower value 0.986 | locus YDR137W, strain rgp1, stronger effect = lower value 0.985 | locus YDR150W, strain NUM1, stronger effect = lower value 0.971 | locus YDR159W, strain sac3, stronger effect = lower value 0.927 | locus YDR162C, strain NBP2, stronger effect = lower value 0.963 | locus YDR195W, strain ref2 1.06 | locus YDR297W, strain sur2, stronger effect = lower value 0.998 | locus YDR318W, strain mcm21, stronger effect = lower value 0.972 | locus YDR334W, strain swr1, stronger effect = lower value 1.01 | locus YDR335W, strain msn5, stronger effect = lower value 1 | locus YDR388W, stronger effect = lower value 0.979 | locus YDR392W, strain spt3, stronger effect = lower value 1.03 | locus YDR502C, strain sam2, stronger effect = lower value 0.98 | locus YEL003W, strain gim4, stronger effect = lower value 0.984 | locus YEL037C, strain rad23, stronger effect = lower value 1.01 | locus YEL061C, strain CIN8 (second series), stronger effect = lower value 1.01 | locus YEL061C, strain CIN8, stronger effect = lower value 0.985 | locus YER015W, strain faa2, stronger effect = lower value 1 | locus YER016W, strain bim1, stronger effect = lower value 1.02 | locus YER110C, stronger effect = lower value 0.97 | locus YER111C, strain swi4, stronger effect = lower value 0.996 | locus YER155C, strain BEM2 (second series), stronger effect = lower value 0.999 | locus YER155C, strain BEM2, stronger effect = lower value 0.993 | locus YER167W, strain BCK2, stronger effect = lower value 0.989 | locus YFR010W, strain ubp6, stronger effect = lower value 0.98 | locus YGL078C, strain dbp3, stronger effect = lower value 0.997 | locus YGL086W, strain mad1, stronger effect = lower value 0.992 | locus YGL167C, strain pmr1, stronger effect = lower value 0.992 | locus YGL173C, strain kem1, stronger effect = lower value 1 | locus YGL227W, strain vid30, stronger effect = lower value 0.997 | locus YGL240W, strain doc1, stronger effect = lower value 0.904 | locus YGL248W, strain PDE1, stronger effect = lower value 0.953 | locus YGL253W, strain hxk2, stronger effect = lower value 0.993 | locus YGR078C, strain PAC10, stronger effect = lower value 0.953 | locus YGR135W, strain pre9, stronger effect = lower value 0.969 | locus YGR229C, strain SMI1, stronger effect = lower value 0.956 | locus YGR252W, strain gcn5, stronger effect = lower value 0.824 | locus YHR013C, strain ard1, stronger effect = lower value 0.913 | locus YHR027C, strain rpn1, stronger effect = lower value 1.02 | locus YHR030C, strain SLT2, stronger effect = lower value 0.973 and 0.958 | locus YHR079C, strain IRE1 (second series), stronger effect = lower value 0.983 | locus YHR079C, strain IRE1, stronger effect = lower value 0.979 | locus YHR094C, strain hxt1, stronger effect = lower value 0.99 | locus YHR129C, strain ARP1, stronger effect = lower value 0.967 | locus YHR142W, strain chs7, stronger effect = lower value 0.987 | locus YHR200W, strain rpn10, stronger effect = lower value 0.99 | locus YIL066C, strain RNR3, stronger effect = lower value 0.935 | locus YIL073C, strain SPO22, stronger effect = lower value 0.963 | locus YIL125W, strain kgd1, stronger effect = lower value 0.979 | locus YIR030C, strain dcg1, stronger effect = lower value 0.992 | locus YJL092W, strain hpr5, stronger effect = lower value 1.01 | locus YJL095W, strain BCK1 (second series), stronger effect = lower value 1 | locus YJL095W, strain BCK1, stronger effect = lower value 0.974 and 0.949 | locus YJL115W, strain asf1, stronger effect = lower value 0.991 | locus YJL129C, strain trk1, stronger effect = lower value 1.02 | locus YJL134W, strain LCB3, stronger effect = lower value 0.979 | locus YJL154C, strain vps35, stronger effect = lower value 1.02 | locus YJL164C, strain tpk1, stronger effect = lower value 0.984 | locus YJL166W, strain qcr8, stronger effect = lower value 1.01 | locus YJL168C, strain set2, stronger effect = lower value 0.982 | locus YJL187C, strain SWE1 (second series), stronger effect = lower value 0.977 | locus YJL187C, strain SWE1, stronger effect = lower value 1.01 | locus YJR043C, strain POL32, stronger effect = lower value 0.953 | locus YJR066W, strain TOR1, stronger effect = lower value 0.905

— PubChem BioAssay AID1159580 (chemical genetic matrix, 2015)
